Test results reported in PubChem BioAssay.
The source made the active and inactive calls.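 Rule for the calls: active = growth inhibition above 50% at the single 2 µM test dose, taken to imply half-maximal potency below 2 µM; inactive = the rest.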

test: antimalarial activity against Dd2 strain (AID 2302);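 note: 0% = DMSO untreated growth and 100% = chloroquine plus artemisinin killed control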; details: P. falciparum Dd2 in RBCs, LDH growth readout, 72 h; at 2 µM; active compounds read high

SMILES | growth inhibition
O=C(N[C@@H](Cc1ccccc1)C(=O)NCCN1CCCCC1)c1ccc(O)c(-c2cccc(C(F)(F)F)c2)c1 | 3% (inactive)
Cc1cc(N(C)C)nc(Nc2ccc(NC(=O)c3ccc(Br)o3)cc2)n1 | 57% (active)
N#Cc1ccc(N[C@@H](CC2CCCCC2)C(=O)NCc2cc(F)c(F)cc2F)c2ccccc12 | 39% (inactive)
O=C(c1cccs1)N1N=C(c2cccs2)CC1c1cccc([N+](=O)[O-])c1 (centres undefined) | 27% (inactive)
O=C(Nc1cccc(Cl)c1Cl)N[C@H]1CCN(CCCCCNC(=O)[C@@H]2C[C@H]2c2ccc(Cl)c(Cl)c2)C1 | -7% (inactive)
Clc1cc(Cl)c2cc(CNCCCNc3ccc4ccccc4n3)[nH]c2c1 | 54% (active)
Cn1cnc2c(Nc3ccncc3)nc(-c3ccc4ccccc4c3)nc21 | 66% (active)
O=C(Nc1cccc(-c2ccc(-c3nc4ccc(C(F)(F)F)cc4[nH]3)cc2)c1)c1ccncc1 | 90% (active)
Oc1ccc(CCNCCCCCCNCCc2ccc(Cl)cc2)c(Cl)c1O | 30% (inactive)
COC(=O)c1cccc(CNCc2ccc(-c3ccc(-c4nc5c(C)cccc5[nH]4)cc3)cc2)c1 | 86% (active)
O=C(c1cc2ccccc2o1)N1CCc2cc3nccc(N4CCN5CCC[C@H]5C4)c3cc21 | 101% (active)
CN1CCC(N2CCN(Cc3cccc(-c4cccc(-c5nc6ccccc6[nH]5)c4)c3)CC2)CC1 | 100% (active)
CCCc1cc(C)ccc1OCCCON1C(NC(=O)OCC)=NC(NC(=O)OCC)=NC1(C)C | 97% (active)
CCC(CC(C)C(=O)O)=C(c1ccccc1)c1ccccc1 (centres undefined) | 1% (inactive)
